Compound activity (PubChem)
BJeLR lethal: kills HRASV12-expressing BJeLR cells; BJeLR (HRASV12) viability, CellTiter-Glo ATP luminescence, 48 h; inhibition, % (test concentration not listed); 0.17% of 300,000 active; AID 1554; in the data active = inhibition above about 50%; inconclusive = no clear call, values can overlap the other calls
Anthrax LF inh2: anthrax lethal factor protease inhibition; 0.12% of 360,000 active; inhibition, % at 10 µM; multiplex microsphere protease cleavage assay, LF; P15917; in the data active = inhibition above about 30%; inconclusive = no clear call, values can overlap the other calls; note: plate controls were buffer without enzyme for full effect and enzyme alone for no effect
Target sequence (P15917 whole entry, looked up): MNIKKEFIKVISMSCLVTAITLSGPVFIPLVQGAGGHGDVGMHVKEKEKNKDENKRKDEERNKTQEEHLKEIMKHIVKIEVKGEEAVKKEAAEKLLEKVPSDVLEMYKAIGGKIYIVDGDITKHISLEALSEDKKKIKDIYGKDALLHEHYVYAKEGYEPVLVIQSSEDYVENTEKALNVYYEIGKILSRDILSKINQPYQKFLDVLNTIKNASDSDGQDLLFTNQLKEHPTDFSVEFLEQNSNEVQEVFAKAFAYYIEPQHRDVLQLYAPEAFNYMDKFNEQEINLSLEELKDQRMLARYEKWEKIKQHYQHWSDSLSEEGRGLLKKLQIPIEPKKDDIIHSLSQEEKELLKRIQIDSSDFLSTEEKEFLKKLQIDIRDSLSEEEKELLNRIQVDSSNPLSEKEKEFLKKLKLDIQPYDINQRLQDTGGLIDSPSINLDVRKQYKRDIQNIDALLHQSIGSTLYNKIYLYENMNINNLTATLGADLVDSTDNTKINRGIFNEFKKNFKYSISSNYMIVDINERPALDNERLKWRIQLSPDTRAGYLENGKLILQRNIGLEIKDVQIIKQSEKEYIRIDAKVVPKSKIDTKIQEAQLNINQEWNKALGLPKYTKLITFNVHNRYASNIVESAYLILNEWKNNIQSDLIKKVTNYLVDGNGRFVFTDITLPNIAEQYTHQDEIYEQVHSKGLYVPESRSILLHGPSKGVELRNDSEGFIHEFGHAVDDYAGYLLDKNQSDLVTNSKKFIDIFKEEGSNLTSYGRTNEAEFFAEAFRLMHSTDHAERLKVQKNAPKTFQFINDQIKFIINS
BoNT-A LC inh2: BoNT A light chain protease inhibition; inhibition, % at 10 µM; multiplex microsphere protease substrate cleavage, flow cytometry; 0.17% of 360,000 active; in the data active = inhibition above about 30%; inconclusive = no clear call, values can overlap the other calls; note: plate controls were buffer without enzyme for full effect and enzyme alone for no effect
BoNT-F LC inh: BoNT F light chain protease inhibition; Multiplex microsphere protease cleavage assay, flow cytometry; inhibition, % at 10 µM; 0.22% of 360,000 active; AID 588497; in the data active = inhibition above about 35%, passing the limit was not always enough; inconclusive = no clear call, values can overlap the other calls; note: plate controls were buffer without enzyme for full effect and enzyme alone for no effect
Bead autofluor: compound fluorescence in toxin protease inhibitor counterscreen. compound autofluorescence counterscreen, microsphere flow cytometry; active compounds read high. fluorescence intensity (concentration not given with the values). 3.1% of 360,000 active; in the data active = fluorescence intensity above about 16000; inconclusive = no clear call, values can overlap the other calls
BoNT-A LC CP1: BoNT/A light chain protease inhibition | multiplex microsphere protease assay, flow cytometry | shares compounds with BoNT-F LC inh | inhibition, % at 10 µM | 3% of 720 active; in the data active = inhibition above about 32%
BoNT-F LC CP1: blocks botulinum neurotoxin F light chain protease; multiplex microsphere protease cleavage assay, flow cytometry; shares compounds with BoNT-F LC inh; inhibition, % at 10 µM; 720 tested, under 10 active
LF protease CP1: inhibitors of Bacillus anthracis lethal factor protease. 720 tested, under 10 active. inhibition, % at 10 µM. shares compounds with BoNT-F LC inh. multiplex microsphere protease cleavage assay, LF
* = called active by the depositor; ? = inconclusive; · = not tested or not shown; + = active, no number. Sampled rows, rich in hits. Any-hit rate of the full collection: about 3.5%. Unless noted, the rule behind the calls is not given here.

SMILES | BJeLR lethal | Anthrax LF inh2 | BoNT-A LC inh2 | BoNT-F LC inh | Bead autofluor | BoNT-A LC CP1 | BoNT-F LC CP1 | LF protease CP1
CN(C)S(=O)(=O)NCCNC(=O)c1cc(OCC(F)(F)F)ccc1OCC(F)(F)F | -3.5 | 1.1 | 0.3 | -0.2 | 2622 | · | · | ·
CC(C)(C)NC(=O)c1ccc2c(c1)N(CC(=O)N1CCN(c3ccccc3F)CC1)C(=O)C(C)(C)O2 | -0.3 | 4.8 | -0.8 | 6.5 | 10271 | · | · | ·
CCc1ccc(OCCCC(=O)Nc2ccc(N3CCCCC3)cc2)cc1 | -1.3 | -6.7 | -4.2 | 39.7* | 5583 | -1.9 | 3.7 | -4.1
CCC(=NCc1cccnc1)c1c(O)n(-c2ccccc2C)c(=O)[nH]c1=O | -8.5 | 10.4 | 3.3 | ? | 3658 | · | · | ·
COc1ccccc1-c1ccc(SCc2ccccc2)nn1 | 1.4 | 25.1 | 32.5* | 6.4 | 4296 | 5.8 | -11.5 | 1.7
CCn1c(CCNC(=O)c2ccc(OC)cc2)nnc1SCC(=O)Nc1ccccc1F | 3.0 | -2.8 | 0.1 | -5.9 | 3233 | · | · | ·
COc1ccccc1Oc1ccc(S(=O)(=O)N2CCCC2)cc1 | 11.0 | -2.7 | 0.8 | 3.2 | 23093* | · | · | ·
Cc1cc(C)c2c(c1)NC(c1cc3c(cc1Br)OCO3)C1CC=CC21 (configuration not stated) | -3.3 | -10.2 | 3.8 | + | 1899 | -1.2 | 1.5 | -1.8
CCCNC(=O)C1(CC2CC(c3ccccc3)=NO2)CCN(C(=O)CCCCCBr)CC1 (configuration not stated) | -3.6 | -0.7 | 0.1 | -8.3 | 3482 | · | · | ·
CC1(C)CC[C@]2(C(=O)O)CC[C@]3(C)C(=CC[C@@H]4[C@@]5(C)CC[C@H](O[C@@H]6O[C@H](C(=O)O)[C@@H](O)[C@H](O[C@@H]7OC[C@H](O)[C@H](O)[C@H]7O)[C@H]6O)C(C)(C)[C@@H]5CC[C@]43C)[C@@H]2C1 | · | 0.3 | -0.5 | 3.9 | 4424 | · | · | ·
CC(=O)Nc1ccc(NC(=O)C2(C)Cc3c(-c4ccc5c(c4)OCO5)ccnc3O2)cc1 (configuration not stated) | · | 0.1 | -0.4 | -1.7 | 3781 | · | · | ·
O=c1c2ccccc2nnn1-c1ccc(Br)cc1 | -8.3 | 13.6 | -7.5 | 40.8* | 4468 | -0.5 | -0.2 | -0.9
c1ccc(CNc2cccnc2)cc1 | · | 1.0 | -0.7 | -4.4 | 3551 | · | · | ·
CCCOc1ccc(-c2nc(C#N)c(NCCCn3ccnc3)o2)cc1 | -0.2 | -37.7 | 58.2* | 57.7* | ? | -1.4 | -3.0 | 0.3
CCN(CC)C(=O)CSc1nc(Cc2ccccc2)nc2ccccc12 | 12.5 | 39.8* | 1.6 | ? | 4268 | 2.4 | 0.3 | 1.8
CCOc1ccc2c(c1)nc(SCC(=O)c1cccs1)n2C | -6.9 | -1.0 | -0.6 | -11.1 | 4527 | · | · | ·
CCOC(=O)CSc1nc2sc3c(c2c(=O)n1-c1ccc(OCC)cc1)CCN(C)C3 | 3.1 | 20.5 | 52.7* | 9.8 | 3704 | 0.7 | 2.3 | 4.5
Cc1cc(C)c2[nH]c(=O)c(C(c3nnnn3CC3CCCO3)N3CCCC(C)C3)cc2c1 (configuration not stated) | -19.3 | -9.0 | -0.5 | 8.7 | 11124 | · | · | ·
Cc1ccccc1Cn1nc(C)c(NC(=O)c2cc3nc(-c4ccco4)cc(C(F)(F)F)n3n2)c1C | · | 3.5 | 0.0 | 2.2 | 3240 | 1.0 | -0.8 | -1.2
Cc1nnc(NC(=O)C2CCN(c3cnccn3)CC2)s1 | 2.1 | -1.5 | 0.2 | 0.5 | 22414* | · | · | ·
COc1ccc(OC)c(-n2c(SCC(=O)NCC3CCCO3)nc3ccccc3c2=O)c1 (configuration not stated) | · | -0.5 | -0.5 | -12.2 | 4005 | · | · | ·
COCc1cc(CN2CCCC(C(=O)c3cccc(C(F)(F)F)c3)C2)ccc1OC (configuration not stated) | 3.1 | -1.7 | 4.2 | 43.4* | 3106 | -2.2 | -0.5 | -3.4
CCCCCn1nc(-c2ccccc2)c2nc3ccccc3nc21 | · | 23.9 | 22.1 | 16.8 | 4862 | · | · | ·
O=C(NCC(=O)N1CCCC1)c1ccc(Cl)cc1 | 22.5 | 31.3* | 0.1 | 13.1 | 2980 | 0.4 | -2.9 | -0.5
Brc1cc2c(cc1C1Nc3ccccc3C3C=CCC31)OCO2 (configuration not stated) | -2.2 | -0.6 | 0.4 | 0.0 | 2442 | · | · | ·
SMILES | BJeLR lethal | Anthrax LF inh2 | BoNT-A LC inh2 | BoNT-F LC inh | Bead autofluor | BoNT-A LC CP1 | BoNT-F LC CP1 | LF protease CP1
CN(C)C(=O)c1cccc(-c2cnc3c(NC=O)cc(-c4ccccc4F)cn23)c1 | · | -2.6 | -0.3 | 1.1 | 3149 | · | · | ·
O=[N+]([O-])c1ccc(-c2cn3c(n2)CCC3)cc1 | -4.0 | 3.5 | -4.2 | 36.8* | ? | 1.2 | -5.4 | -3.7
CCN(C(=O)COc1nc(C)cc(C)c1C#N)c1ccccc1 | -6.2 | 37.5* | 0.7 | 2.7 | 2941 | -0.2 | -3.7 | 2.2
CC(NC(=O)COC(=O)c1ccc(N(C)C)cc1)c1ccccc1 (configuration not stated) | 2.2 | -0.2 | -0.7 | -6.1 | 4670 | · | · | ·
O=[N+]([O-])c1ccc(Sc2cccc3cccnc23)c2cccnc12 | 8.2 | 30.4* | 24.4 | 8.5 | 4230 | 17.4 | 4.4 | 12.9
Nc1cccc(C(=O)Nc2cccc3ncccc23)c1 | 4.9 | -16.4 | -4.9 | ? | 3146 | · | · | ·
CCn1cc(C(=O)Nc2ccccc2C(=O)OC)cn1 | -21.2 | 1.9 | 2.8 | ? | 3528 | · | · | ·
O=C(c1cc([N+](=O)[O-])[nH]n1)N1CCSCC1 | -0.1 | 5.6 | -3.0 | 36.2* | 3833 | 0.6 | -2.5 | 2.0
CN(C)C(=O)c1cn(CCC#N)nc1-c1ccc2ccccc2c1 | -11.6 | 11.7 | 0.4 | 52.0* | 3918 | -0.8 | -11.7 | -0.1
CCCCC1CCC(C(=O)Nc2ccccc2N2CCOCC2)CC1 (configuration not stated) | · | 1.6 | -1.3 | -18.2 | ? | · | · | ·
CC(C)NC(=O)[C@H]1N2C(=O)c3ccccc3C2SC1(C)C (some centres not stated) | -2.7 | 4.3 | 3.9 | 35.6* | 3866 | 0.0 | -2.9 | -2.7
COc1ccc(Cl)cc1NC(=O)CN(C)C(=O)c1ccc(N2CCCCCC2)c([N+](=O)[O-])c1 | -4.9 | -6.1 | -26.3 | ? | ? | · | · | ·
COc1cccc(C=NNc2ccc([N+](=O)[O-])cn2)c1OC | · | -3.8 | 0.6 | -13.0 | 4000 | · | · | ·
COc1ccc(CC(=O)NCc2ccc3c(c2)cc(C)n3C)cc1OC | -0.3 | 10.2 | 50.8* | -25.3 | 2746 | 1.6 | -8.0 | -3.8
CC(=O)c1ccc(NS(=O)(=O)c2cccc(C(=O)Nc3ccccc3C(=O)O)c2)cc1 | -2.3 | -2.1 | 3.8 | -4.6 | 3368 | -0.4 | -0.7 | 6.2
COc1ccc(-c2cc3ccccc3n2CC(O)Cn2nc(C)cc2C)cc1 (configuration not stated) | -10.7 | 49.0* | 151.5* | -38.2 | 3026 | -0.1 | -4.5 | -2.3
CC(=O)c1ccc(NS(=O)(=O)c2ccc(N)cc2)cc1 | 3.6 | -0.5 | -0.7 | -2.8 | 2094 | · | · | ·
CCSc1nnc(-c2ccccc2N)c(=O)[nH]1 | -4.3 | -3.9 | -0.1 | -1.2 | 23571* | · | · | ·
Cc1cc(C)c2cc(C(c3nnnn3C3CCCC3)N3CCOCC3)c(=O)[nH]c2c1 (configuration not stated) | -0.6 | -6.6 | 0.8 | 7.8 | 9576 | 1.1 | -4.2 | 1.6
